Reference: the antibiotic and cytotoxicity screens of Wong et al. (2023)
The whole screen tested about 39,000 compounds, of which about 1,500 (3.8%) were called active. For the sample, actives were picked, then their nearest neighbours and some compounds at random.

test system: HSkMC (human skeletal muscle cells); experiment: cytotoxicity call (relative viability < 0.9); details: 10 µM

| SMILES | cytotoxicity call |
| --- | --- |
| C[C@@H](NC(=O)C[C@H]1CC[C@@H](NC(=O)CN2CCOCC2)[C@@H](CO)O1)c1ccccc1 | inactive |
| COc1ccccc1C#Cc1ccc2c(c1)O[C@H](CN(C)Cc1ccncc1)[C@H](C)CN([C@@H](C)CO)S2(=O)=O | inactive |
| COc1ccc(NC(=O)Nc2cccc3c2O[C@@H](CN(C)Cc2ccc(Cl)c(Cl)c2)[C@H](C)CN([C@@H](C)CO)C3=O)cc1 | inactive |
| CC(C)NC(=O)Nc1ccc2c(c1)C(=O)N(C)[C@H]1CC[C@H](CC(=O)NCc3ccc(F)cc3)O[C@H]1CO2 | inactive |
| CC(C)(C)OC(=O)N1CC[C@H](c2cn(-c3ccc(C(F)(F)F)cc3)nn2)[C@@H]1C(=O)Nc1cccc2cccnc12 | inactive |
| Cc1noc(C)c1S(=O)(=O)Nc1ccc2c(c1)C(=O)N([C@H](C)CO)C[C@H](C)[C@@H](CN(C)S(=O)(=O)c1ccc(F)cc1)O2 | inactive |
| CCC(=O)NC[C@H](Cc1ccc(OCCc2nc(-c3ccccc3)oc2C)cc1)N/C(C)=C\C(=O)c1ccc(C(F)(F)F)cc1 | active |
| C[C@H]1CN([C@@H](C)CO)C(=O)Cc2cc(NS(=O)(=O)c3cccs3)ccc2O[C@H]1CN(C)Cc1ccc(Oc2ccccc2)cc1 | inactive |
| CC(C)Cc1ccc([C@@H](C)C(=O)Nc2ccc(Cl)cc2)cc1 | inactive |
| C[C@@H]1CCCCO[C@H](CN(C)C(=O)c2ccccc2)[C@@H](C)CN([C@@H](C)CO)C(=O)c2cc(NC(=O)Nc3ccc(F)cc3)ccc2O1 | inactive |
| COc1ccc(NC(=O)Nc2ccc3c(c2)C(=O)N([C@H](C)CO)C[C@@H](C)[C@@H](CN(C)Cc2ccc(Cl)c(Cl)c2)OCCCC[C@H](C)O3)cc1 | inactive |
| C[C@H]1CN([C@@H](C)CO)C(=O)c2cc(NC(=O)Nc3cccc4ccccc34)ccc2O[C@@H]1CN(C)Cc1ccc(-c2ccccc2)cc1 | active |
| C[C@@H]1CN([C@H](C)CO)C(=O)Cc2cc(NC(=O)Nc3ccc(F)cc3)ccc2O[C@H]1CN(C)C(=O)Nc1ccc(C(F)(F)F)cc1 | inactive |
| C[C@H]1CN([C@@H](C)CO)C(=O)Cc2cc(NS(=O)(=O)c3ccc(F)cc3)ccc2O[C@@H]1CN(C)Cc1ccc(-c2ccccc2)cc1 | active |
| COc1ccc(CN(C)C[C@H]2OCCCC[C@@H](C)Oc3ccc(NC(=O)Nc4cccc5ccccc45)cc3C(=O)N([C@@H](C)CO)C[C@@H]2C)cc1 | inactive |
| C[C@@H]1CCCCO[C@H](CN(C)Cc2ccc(C(F)(F)F)cc2)[C@H](C)CN([C@H](C)CO)C(=O)c2cc(NS(=O)(=O)c3ccc(Cl)cc3)ccc2O1 | inactive |
| C[C@@H]1CN([C@@H](C)CO)S(=O)(=O)c2ccc(C#CC3CC3)cc2O[C@@H]1CN(C)C(=O)c1cccc(F)c1 | inactive |
| COC(=O)C[C@H]1CC[C@H](N)[C@@H](CO)O1 | inactive |
| C[C@@H]1CN([C@H](C)CO)C(=O)c2cccc(NC(=O)Nc3ccccc3)c2O[C@H]1CN(C)Cc1ccc(Cl)c(Cl)c1 | inactive |
| COc1cccc(-n2cc(C(=O)NO)nn2)c1 | inactive |
